High-throughput results as filed in PubChem.
STK33 kin inh: STK33 kinase inhibitors, primary screen, biochemical, luminescence, ADP-Glo, MBP substrate; AID 2322, 2010; inhibition, % at 12.5 µM; Serine/threonine-protein kinase 33 (Homo sapiens), Q9BYT3; 27,000 compounds, 0.44% hits; in the data active = inhibition above about 20%
Target sequence (Q9BYT3 whole entry, looked up): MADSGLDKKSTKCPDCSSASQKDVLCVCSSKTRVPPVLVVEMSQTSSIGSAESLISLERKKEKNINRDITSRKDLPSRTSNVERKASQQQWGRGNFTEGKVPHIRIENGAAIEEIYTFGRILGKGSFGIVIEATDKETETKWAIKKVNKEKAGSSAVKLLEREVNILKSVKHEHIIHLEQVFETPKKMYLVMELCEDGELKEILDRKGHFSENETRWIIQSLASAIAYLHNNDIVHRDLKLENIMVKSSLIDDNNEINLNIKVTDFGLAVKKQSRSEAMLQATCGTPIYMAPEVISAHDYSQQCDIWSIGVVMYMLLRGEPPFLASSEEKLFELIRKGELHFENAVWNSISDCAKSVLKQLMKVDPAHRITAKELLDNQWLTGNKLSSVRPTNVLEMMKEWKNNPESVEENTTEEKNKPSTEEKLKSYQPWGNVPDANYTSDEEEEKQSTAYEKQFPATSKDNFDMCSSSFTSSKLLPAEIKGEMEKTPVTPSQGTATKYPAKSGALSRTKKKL
NOMO-1 viab: NOMO-1 AML cell viability reduction, primary screen, STK33 inhibitor project, CellTiter-Glo luminescence. NOMO-1 AML viability, 72 h. inhibition, % (no concentration beside the values). 37,000 compounds, 7.5% hits. AID 2330, 2010; in the data active = inhibition above about 80%
PD-1 reversal: activators reversing PD-1 mediated T-cell inhibition, primary screen, luminescence, primary human CD4 T cells, PD-L1 beads; CellTiter-Glo 96 h; activation, % (test concentration not listed); 29,000 tested, under 10 active; AID 2316, 2010; call rule not given here;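 note: 0% = median vehicle wells and 100% = positive control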
An asterisk follows results filed as active; / = no result shown; ! = a repeat was not active. This excerpt belongs to a sample that is enriched for hits.

SMILES | STK33 kin inh | NOMO-1 viab | PD-1 reversal
Brc1cccc(Nc2ncnc3cc4nc[nH]c4cc23)c1 | 6 | 27 | 4
C=C1C(=O)OC2CC3(C)CCC=C(CO)C3CC12 (stereo unspecified) | -9 | / | /
C[C@H]1CN([C@@H](C)CO)C(=O)c2cccc(NC(=O)CCCCCC(=O)Nc3ccccc3N)c2O[C@@H]1CN(C)Cc1ccc(-c2ccccc2)cc1 | / | 134* | 0
CCCCCC[C@H](O)/C=C/CC1C(=O)CC[C@H](O)C1=O (stereo partly specified) | -1 | 2 | -1
C[C@@H]1CN([C@@H](C)CO)C(=O)c2cccc(NC(=O)Nc3ccccc3)c2O[C@@H]1CN(C)Cc1ccc2c(c1)OCO2 | / | 35 | /
NC(=NCc1ccccc1)NC(=O)c1nc(Cl)c(N)nc1N | 2 | 91*! | 2
O=S(=O)(c1cccc2c(I)cccc12)N1CCCNCC1 | 7 | 65 | -2
CC(=O)O[C@@H]1CC2C(C)(C)C=CC(=O)[C@]2(C)C2CC[C@@]3(C)[C@H](c4ccoc4)OC(=O)C4OC43[C@@]21C (stereo partly specified) | 0 | 28 | 2
COc1cc(C2C3=C(CC(C)(C)CC3=O)Nc3ncnn32)ccc1OCC(=O)N1CCOCC1 (stereo unspecified) | -6 | 7 | 3
COc1ccc(S(=O)(=O)Nc2ccc3c(c2)C(=O)N([C@@H](C)CO)C[C@@H](C)[C@H](CN(C)Cc2ccc(Cl)c(Cl)c2)O3)cc1 | -1 | 118* | 1
COc1ccc(-n2c(CSc3nnc(-c4ccc(OC)c(OC)c4)n3-c3ccccc3)n[nH]c2=S)cc1 | 0 | 30 | 0
OCCN1CCN(CCCN2c3ccccc3Sc3ccc(C(F)(F)F)cc32)CC1 | 2 | 119*! | /
COC1C(OC)N(S(=O)(=O)c2ccc(C)cc2)CCN1S(=O)(=O)c1ccc(C)cc1 (stereo unspecified) | 3 | 7 | -3
O=C(NC(Cc1ccc(O)cc1)C(=O)O)c1ccccc1 (stereo unspecified) | 0 | / | /
COc1cc(Cl)c(C)cc1NC(=O)CSc1nnc(-c2ccncc2)n1C | 2 | -12 | /
C[C@@H]1CN([C@@H](C)CO)C(=O)c2cccc(NC(=O)Nc3ccc(C(F)(F)F)cc3)c2O[C@H]1CN(C)C(=O)Nc1ccc(F)cc1 | / | 117* | -5
O=S(=O)(NC1CCN(Cc2cccc(OCCO)c2)CC1)c1ccc(Cl)cc1 | 1 | / | /
C[C@@H]1CN([C@@H](C)CO)C(=O)Cc2cc(NC(=O)Nc3ccc(F)cc3)ccc2O[C@@H]1CN(C)S(=O)(=O)c1cccs1 | 1 | -5 | 1
C=CS(=O)(=O)c1ccc(OC)c(N)c1 | 0 | 120* | -33
C[C@H]1CN([C@@H](C)CO)C(=O)Cc2cc(NC(=O)Nc3ccc(C(F)(F)F)cc3)ccc2O[C@@H]1CN(C)CC1CC1 | / | 11 | 2
C[C@@H]1CN([C@H](C)CO)C(=O)c2cccc(NC(=O)Nc3ccc4c(c3)OCO4)c2O[C@@H]1CN(C)Cc1ccc(C(=O)Nc2ccccc2N)cc1 | / | 140* | -1
Cc1ccccc1OCC(=O)Nc1cccc(-c2nnc(-c3ccco3)o2)c1 | / | 67 | -1
O=C1c2ccccc2C(=O)N1C(CO)C(O)c1ccccc1 (stereo unspecified) | / | 25 | 1
O=C(CC(Sc1ccc(Br)cc1)C(=O)O)c1ccc(Cl)cc1 (stereo unspecified) | / | 115* | -7
C[C@H]1CN([C@@H](C)CO)C(=O)Cc2cc(NC(=O)Nc3ccc(C(F)(F)F)cc3)ccc2O[C@@H]1CN(C)C | -2 | 18 | 2
SMILES | STK33 kin inh | NOMO-1 viab | PD-1 reversal
Cc1oc2c(c1C(=O)NCCC(C)C)C(=O)c1ccccc1C2=O | / | 140* | -5
C[C@H]1CN([C@@H](C)CO)C(=O)Cc2cc(NS(=O)(=O)c3cccs3)ccc2O[C@@H]1CN(C)Cc1ccc(C(=O)Nc2ccccc2N)cc1 | / | 45 | 0
COc1ccc2[nH]c(=O)c(CN(C)C(=O)c3cccc(Cl)c3)cc2c1 | -1 | 17 | 0
COc1c(C=O)c(O)cc2c1C(=O)c1ccccc1C2=O | 85* | 96* | -2
NC(N)=NC(N)=Nc1ccccc1 | 3 | -21 | /
Cc1cccc(C)c1NC(=O)CN(c1ccc(Br)cc1)S(C)(=O)=O | 1 | 14 | 0
